# High-throughput results (PubChem)
# Many of the other results were omitted from the sample, so hits are more common in it than they were.
# Pf Dd2 growth = blocks in vitro growth of P. falciparum Dd2; P. falciparum Dd2 growth, SYBR Green, 72 h; Potency, µM (titrated, usually from 28.9 µM), for inactives: at the top dose activity, negative = inhibition, most hits filed as inhibitors; actives 4.3% (n = 120,000); active = well fitted inhibition curve with a large enough effect;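 also: plate controls were DMSO vehicle for no effect and reference drug for full effect; nearly all actives have a fitted effect of over 65% in size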
#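 Infected erythrocytes (Dd2, 0.3% parasitemia, 2.5% hematocrit final) are added to compound in RPMI-1640/Albumax II medium, grown 72 h at 37C in low oxygen, then lysed with saponin/Triton-X containing SYBR Green and read by fluorescence.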
# The depositor's hits bear a star; i = inactive; [ ] = another dose, or the depositor's remark. Potency is read from the fitted curve at half-maximal effect.
SMILES,Pf Dd2 growth
O=C1CCN(C(=O)C2CCCCC2)CCCC(C(=O)NCc2ccccc2)CCN1 (stereo not drawn),-21.0%
COc1ccccc1NC(=O)NC1CC(=O)N(Cc2cccc(F)c2)C1 (stereo not drawn),-1.0%
CC(C)C[C@@H]1N[C@H](C(=O)NC2CC2)Cc2cn(Cc3nccn3C)c3cccc1c23,11.2µM*
O=C1C(O)C2(CCCCC2)N1C1CCNCC1 (stereo not drawn),10.3%
COc1ccccc1Nc1c2c(nc3ccc(NC(=O)c4cccc(OC)c4OC)cc13)CCCC2,5.62µM*
COc1cccc(C(=O)N2CCC(c3nn(-c4ccc(F)cc4)c(=O)[nH]3)CC2)c1,i
COc1ccc(-c2noc([C@@H]3C[C@@H](O)CN3Cc3ccc(F)cc3)n2)cc1,i
Cc1cnc(CCNC(=O)C2CCCC2)n1Cc1ccc(F)cc1,-7.6%
Cc1ccc(C(=O)N2CCC3(CC2)CC(N(Cc2ccccc2)C2CC2)CCO3)s1 (stereo not drawn),1.58µM*
COCCn1c(C)cnc1CC1CCCN(C(=O)c2ccnn2C)C1 (stereo not drawn),7.8%
COc1cc(CNc2ccc3[nH]c(=O)[nH]c3c2)cc(Br)c1OCc1ccc(F)cc1,12.6µM*
C[C@H](NC(=O)C[C@@H]1c2nc(NC(=O)c3ccc(F)cc3)sc2C[C@@H]2[C@](C)(CO)[C@H](O)CC[C@]21C)c1ccccc1,2.51µM*
Cn1nc(C(=O)Nc2ccc3c(c2)C(=O)N2CCC[C@H]2C(=O)N3)c2ccccc21,-15.6%
O=C(Nc1cc(F)c(F)c(F)c1)N1CCC(OC2CCN(Cc3ccccc3)CC2)CC1,i
Cc1nc(C)c(C(=O)N2CCC(CC(=O)N(C)Cc3ccccc3)C2)s1 (stereo not drawn),i
CN(Cc1ccccc1)Cc1cc(C[C@@H]2CC[C@H](O)[C@@H](CN)O2)no1,i
Cc1ccoc1C(=O)N1CC[C@@H](c2sccc2C)[C@H](O)C1,-18.1%
O=C(Cc1c[nH]c2ncc(-c3ccc(F)c(Cl)c3)cc12)NCc1cccnc1,4.47µM*
COc1ccc(CCNC(=O)[C@@H](C)C2CC[C@@]3(C)CC[C@H](NC(=O)c4ccncc4)[C@@H](C)[C@@H]3[C@H]2O)cc1OC (stereo partly drawn),i
Cc1ccc(-c2[nH]ncc2CN)cc1,-23.7%
O[C@@H]1CN(Cc2ccc(-n3cccn3)cc2)CC[C@H]1c1ccc(F)cc1,3.55µM*
CCCNC(=O)O[C@@H]1CC[C@]2(C)[C@H](CC[C@@H](O)[C@H]2CC(=O)N2CCCCC2)[C@]1(C)CO,i
O=S(=O)(c1ccc(Cl)cc1)c1nnn2c1nc(NCc1ccc(F)cc1)c1ccccc12,117.2%
COC[C@@H]1CN(S(=O)(=O)c2ccc(C)c(F)c2)C[C@H]1C(N)=O,2.8%
O[C@@H]1C[C@@H](c2nc(Cc3ccccc3)no2)N(Cc2ccc(F)cc2)C1,i
SMILES,Pf Dd2 growth
O=C(c1cccc(F)c1)N1CCC2(CCCCO2)CC1,i
CCOc1ccccc1NC(=O)C1CCN(C(=O)c2ncn3c2COC(c2ccc(F)cc2)C3)CC1 (stereo not drawn),-15.3%
CN1CC(=O)N(C2CCNCC2)Cc2c(NC3CCCCC3O)ncnc21 (stereo not drawn),-2.9%
COC1CN(c2cccc(F)c2)C12CCN(C(=O)NC(C)(C)C)CC2 (stereo not drawn),i
COc1ccc(CNC(=O)N2CCC(c3noc(-c4cccnc4)n3)C2)cc1 (stereo not drawn),i[5.79 µM]
CC(C)n1cnnc1CN(C)Cc1cn(-c2ccccc2)nn1,-14.1%
COc1ccc(NC(=O)CCC2CCCN(C(=O)C3=C(C)OCCO3)C2)cc1Cl (stereo not drawn),3.16µM*
COc1cccc(-c2cn3c(n2)N(C(=O)C2CCC2)CCC3)c1,-59.1%
CC(=O)N[C@@H]1Cc2ccccc2[C@H]1NC(=O)CN1C(=O)CNC1=O,7.3%
Cc1cccc([S+](=O)([O-])N(C)Cc2cccn2C)c1,-7.5%[44.1 µM]
COCC1CN(C2CCC2)CC12CCN(C(=O)COc1cccc(C)c1)CC2 (stereo not drawn),5.01µM*
CCOc1cc(=O)n2c(c1C(=O)Nc1cccc(C)c1C)CCCC2,-8.1%
CCOc1ccc(CCNC(=O)c2cc3c(=O)n(C)c4ccccc4c3s2)cc1OCC,i
O=C(CN1CC2CC(C1)[C@H]1CCCC(=O)N1C2)NCCc1ccccc1 (stereo partly drawn),-4.0%
COc1ccc2ccc(OCc3nc(C(=O)NC(C)c4n[nH]c(C)n4)co3)cc2c1 (stereo not drawn),-18.4%
COc1ccc(NC(=O)O[C@@H]2CC[C@]3(C)C(CC[C@@H](O)[C@H]3CC(=O)N3CCC[C@H]3CO)[C@]2(C)CO)cc1 (stereo partly drawn),-20.9%
CC(C)c1ccc(NS(=O)(=O)c2cc(Br)cc3c2N(C(=O)C2CC2)CC3)cc1,-13.6%
O=C1[C@@H]2CSC(c3ccc(C(F)(F)F)cc3)N2C(=O)N1c1ccccc1 (stereo partly drawn),11.5%
COc1ccccc1NC(=O)N1CCCC(Cn2cnc3cccnc32)C1 (stereo not drawn),-21.1%
CCC(=O)N1c2ccccc2CC1C(=O)NCCN1CCN(c2cccc(Cl)c2)CC1 (stereo not drawn),-23.0%
O=C(c1cccnc1)N1CCC(c2nnc3n2C(C(=O)N2CCCC2)CC3)CC1 (stereo not drawn),10.9%
O=C(Nc1ccccc1)N1CCC2(CC1)C(=O)NCN2Cc1ccc(Cl)cc1,3.16µM*
COc1ccc2[nH]c(C[C@@H]3C[C@@H](C(C)C)[C@H](CNC(=O)c4cnccn4)C=C3C)nc2n1,i
CCCNC(=O)N1CCCN(Cc2ccc3c(c2)OCO3)c2ccccc21,i
CCOc1ccc(C(=O)N2CCCC(n3cc(-c4nc(C5CC5)no4)nn3)C2)cc1 (stereo not drawn),-29.0%
SMILES,Pf Dd2 growth
COc1ccc(N2C(=O)CSC23CCN(C(=O)CC(C)C)CC3)cc1,-20.8%
Cc1noc(C)c1S(=O)(=O)N1CCCC(Cn2c(C3CC3)nc3cccnc32)C1 (stereo not drawn),i
O=C(Nc1ccc(-c2nnc3n2CCCC3)cc1)c1cc(F)ccc1F,i
CC(C)CCNC(=O)N1CCC2(CC1)C(=O)N(C)c1ccccc12,-14.7%
CN(C(=O)Cc1ccc(F)cc1)C1CCCc2ccccc21 (stereo not drawn),15.8µM*
Cc1ccc(CSC2=Nc3ccccc3C3=NC(CCC(=O)NCCc4ccccc4)C(=O)N23)cc1 (stereo not drawn),10µM*
CCOc1ccc(NC(=O)c2cn(C)c(=O)c3cc(OC)c(OC)cc23)cc1,21.2%
CCOc1ccccc1C1NC(=O)N(CC(=O)NCc2ccc(F)cc2)C2=C1C(=O)OC2 (stereo not drawn),-24.1%
Cc1cc(CN2CCC(N3CCOCC3=O)CC2)no1,15.0%[44.1 µM]
COc1ccc(-c2cc(N3CCC(NC(=O)c4ccccc4Br)C3)n[nH]2)cc1 (stereo not drawn),i
COc1cccc(C(=O)N2CCc3nc(C)nc(-c4ccc(Cl)cc4)c3CC2)c1,i
O=C(CC1CCCC1)N1CCC2(CC1)CC(N(Cc1ccc(F)cc1)C1CC1)CCO2 (stereo not drawn),7.94µM*
Cc1ccc(C)c(Nc2nn3c(=O)c4ccc(C(=O)NCCc5ccccc5)cc4nc3s2)c1,6.4%
COc1ccc([C@@H](NC(=O)c2ccc3cccc(F)c3n2)C2CC(O)C2)cn1 (stereo partly drawn),-1.3%
COc1ccc(C(=O)N2CCC3(CC2)CCC(O)(CN(C)C)CC3)cc1,-20.3%
N#Cc1cccc(NC(=S)N[C@H]2CO[C@H]3[C@@H]2OC[C@@H]3n2nnnc2Oc2ccccc2)c1,i
